Results taken from article PMC4336329 (PLoS ONE, 2015).
Screen size: about 310,000 compounds; about 14,000 (4.5%) showed an effect of 50% or more. Effects have a minus sign here. The entries come from a sample that favours strong results as a whole.

Each molecule was assayed against human ether-à-go-go-related gene (hERG) potassium channel (human, UniProt Q12809) (assay: primary screen, population patch clamp on CHO cells stably expressing hERG; higher = less effect of the substance).
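Further: peak tail current of the secondary pulse compared with the same well before compound.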

Chain of human ether-à-go-go-related gene (hERG) potassium channel (Q12809 whole entry, looked up): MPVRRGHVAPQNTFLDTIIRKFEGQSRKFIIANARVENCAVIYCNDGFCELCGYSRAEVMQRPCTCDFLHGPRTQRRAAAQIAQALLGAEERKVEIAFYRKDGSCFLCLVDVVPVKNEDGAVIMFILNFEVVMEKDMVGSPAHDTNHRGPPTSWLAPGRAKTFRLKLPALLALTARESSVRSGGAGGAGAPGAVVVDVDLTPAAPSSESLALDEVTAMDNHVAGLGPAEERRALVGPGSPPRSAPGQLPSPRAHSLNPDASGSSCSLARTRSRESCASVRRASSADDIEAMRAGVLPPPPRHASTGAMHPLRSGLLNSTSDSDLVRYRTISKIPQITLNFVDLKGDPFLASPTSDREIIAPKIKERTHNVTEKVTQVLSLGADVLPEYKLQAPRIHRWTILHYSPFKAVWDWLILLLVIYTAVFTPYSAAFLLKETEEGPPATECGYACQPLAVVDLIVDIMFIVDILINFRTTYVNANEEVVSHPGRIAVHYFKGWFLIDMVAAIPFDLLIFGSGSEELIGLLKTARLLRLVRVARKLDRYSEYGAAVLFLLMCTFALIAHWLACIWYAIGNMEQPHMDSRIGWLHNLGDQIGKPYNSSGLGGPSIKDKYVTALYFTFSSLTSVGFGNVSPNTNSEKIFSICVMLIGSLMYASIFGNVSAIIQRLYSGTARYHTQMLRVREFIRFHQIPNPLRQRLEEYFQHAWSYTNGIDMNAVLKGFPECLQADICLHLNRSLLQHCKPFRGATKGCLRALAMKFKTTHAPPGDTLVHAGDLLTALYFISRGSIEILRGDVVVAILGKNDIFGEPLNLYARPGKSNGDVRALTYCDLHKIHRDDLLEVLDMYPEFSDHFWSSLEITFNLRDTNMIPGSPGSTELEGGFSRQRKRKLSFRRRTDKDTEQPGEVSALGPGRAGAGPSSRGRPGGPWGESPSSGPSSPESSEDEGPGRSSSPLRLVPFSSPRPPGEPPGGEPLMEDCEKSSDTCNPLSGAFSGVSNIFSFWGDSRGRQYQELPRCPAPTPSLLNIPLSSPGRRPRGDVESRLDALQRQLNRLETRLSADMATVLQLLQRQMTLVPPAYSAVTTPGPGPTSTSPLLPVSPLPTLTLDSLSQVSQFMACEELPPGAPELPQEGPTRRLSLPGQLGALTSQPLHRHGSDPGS

First: CC(C)OC(=O)CC(=O)CSc1nc2c(c(-c3cccs3)c1C#N)CCC2
Second: Cc1csc(=O)n1CC(=O)OC(C)C(=O)Nc1ccc(F)c(F)c1F (centres unmarked)
The “hERG current change (%, negative = inhibition) at 10uM” value of the first is lower: -8.89% for the first, -4.29% for the second.

First: O=C(c1ccc(N2CCCS2(=O)=O)cc1)N1CCN(c2ccc(F)cc2)CC1
Second: Cc1cc(N2CCN(c3ccc(F)cc3)CC2)nc2cc(O)ccc12
The “hERG current change (%, negative = inhibition) at 10uM” value of the first is higher: -28.9% for the first, -75.9% for the second.

Compared with `COc1ccc(/C=N/Nc2ccc([N+](=O)[O-])cc2)cc1O`, `COc1ccc([N+](=O)[O-])cc1NC(=O)Nc1ccc(OC)c(OC)c1` is lower in “hERG current change (%, negative = inhibition) at 10uM” value: 10.1% for the first, 8.37% for the second.

Going from `O=C(COc1ccc(-c2nnco2)cc1)NCc1ccccc1Cl` to `O=C(COc1ccc(Cl)cc1)Nc1ccc2c(c1)nc1n2CCOC1`, the “hERG current change (%, negative = inhibition) at 10uM” value falls from -6.27% to -34%.

Compared with `C=CCN(CC=C)C(=S)NC(=O)c1ccc(OC)c(Br)c1`, `COc1ccc(NC(=O)c2ccccn2)cc1OC` is lower in “hERG current change (%, negative = inhibition) at 10uM” value: 5.1% for the first, 3.32% for the second.

First: Cn1ncc([N+](=O)[O-])c1C(=O)Nc1ccn(Cc2ccccc2F)n1
Second: Cc1cccc(NC(=O)Cn2cnc3c(oc4ccccc43)c2=O)c1
The “hERG current change (%, negative = inhibition) at 10uM” value of the first is lower: -9.33% for the first, 12.5% for the second.

First: Cc1c(NC(=O)OCCNC(=O)COc2ccc(Cl)cc2Cl)sc(=S)n1C
Second: O=C(CO/N=C/c1ccc(Cl)cc1Cl)NNC(=O)c1ccc(Cl)cc1Cl
The “hERG current change (%, negative = inhibition) at 10uM” value of the first is lower: -5.51% for the first, 3.17% for the second.

First: CC1CCN(c2nc(-c3ccncc3)nc3ccccc23)CC1
Second: CCN1CCN(c2nc(-c3ccncc3)nc3ccccc23)CC1
The “hERG current change (%, negative = inhibition) at 10uM” value of the first is higher: -27% for the first, -77.8% for the second.

Going from `CCC1CCCCN1c1nc(-c2ccncc2)nc2ccccc12` (centres unmarked) to `Cc1cc(N2CCCC2)nc2ccccc12`, the “hERG current change (%, negative = inhibition) at 10uM” value rises from -42.5% to -41.2%.

First: CCC1=C(C)CN(C(=O)NCCc2ccc(S(=O)(=O)NC(=O)NC3CCC(C)CC3)cc2)C1=O (centres unmarked)
Second: COc1ccc(CCNC(=O)COC(=O)Cc2ccc(OC)cc2)cc1
The “hERG current change (%, negative = inhibition) at 10uM” value of the first is lower: -13.5% for the first, 9.48% for the second.

Going from `CCOc1ccc(/C=C(\C#N)C(=O)NCC2CCCO2)cc1OCC` (centres unmarked) to `CCOc1cc2c(cc1OCC)-n1cccc1C(c1ccc(C)cc1C)NC2.Cl` (centres unmarked), the “hERG current change (%, negative = inhibition) at 10uM” value rises from -5.95% to -0.599%.

Compared with `O=C(Nc1ncccc1O)c1ccc(Cl)c(S(=O)(=O)N2CCCCCC2)c1`, `O=C(Nc1ncccc1O)c1ccc(Cl)c(S(=O)(=O)N2CCCCC2)c1` is higher in “hERG current change (%, negative = inhibition) at 10uM” value: -61% for the first, -16.1% for the second.

First: Cc1cccnc1NC(=O)c1ccc(Cl)c(S(=O)(=O)N2CCCCCC2)c1
Second: Cc1cccnc1NC(=O)c1ccc(Cl)c(S(=O)(=O)N2CCCCC2)c1
The “hERG current change (%, negative = inhibition) at 10uM” value of the first is lower: -65.5% for the first, -21.7% for the second.

First: Cc1ccc(C(=O)Nc2ncccc2O)cc1S(=O)(=O)N1CCCCC1
Second: Cc1cccnc1NC(=O)c1ccc(Cl)c(S(=O)(=O)N2CCCC2)c1
The “hERG current change (%, negative = inhibition) at 10uM” value of the first is lower: -14.3% for the first, -9.58% for the second.

First: O=C(Nc1cccnc1)c1ccc(Cl)c(S(=O)(=O)N2CCCCC2)c1
Second: O=C(Nc1cccnc1)c1ccc(Cl)c(S(=O)(=O)N2CCCCCC2)c1
The “hERG current change (%, negative = inhibition) at 10uM” value of the first is higher: -15.6% for the first, -31.6% for the second.

Compared with `O=C(NCc1ccccn1)c1ccc(Cl)c(S(=O)(=O)N2CCCCC2)c1`, `O=C(NCc1ccccn1)c1ccc(Cl)c(S(=O)(=O)N2CCCCCC2)c1` is lower in “hERG current change (%, negative = inhibition) at 10uM” value: -10.1% for the first, -64.5% for the second.

Going from `CC(NC(=O)c1ccc(Cl)c(S(=O)(=O)N2CCCCCC2)c1)c1cccnc1` (centres unmarked) to `O=C(NCc1ccccn1)c1ccc(Cl)c(S(=O)(=O)N2CCOCC2)c1`, the “hERG current change (%, negative = inhibition) at 10uM” value rises from -52.3% to -4.89%.

Going from `O=C(O)c1csc(Cc2ccccc2)n1` to `Cc1ccnc(NC(=O)CCCc2ccccc2)c1`, the “hERG current change (%, negative = inhibition) at 10uM” value falls from 15.1% to 13%.

First: COc1ccc(Cl)cc1NC(=O)Nc1cc(C)on1
Second: Cc1cc(N2CCOCC2)nc2ccc(Cl)cc12
The “hERG current change (%, negative = inhibition) at 10uM” value of the first is lower: 0.43% for the first, 9.25% for the second.

Compared with `CC(C)C(O)(C#CCN1CCCCC1)C(C)C`, `Cc1cc(N2CCCCC2)nc2ccccc12` is lower in “hERG current change (%, negative = inhibition) at 10uM” value: -1.16% for the first, -9.74% for the second.

Going from `Cc1cccc(N2C(=O)CC(NNc3nc4ccccc4s3)C2=O)c1` (centres unmarked) to `CC(C(=O)c1ccccc1)n1cnc2ccccc2c1=O` (centres unmarked), the “hERG current change (%, negative = inhibition) at 10uM” value falls from 10.6% to -2.46%.

Going from `Cc1cc(C)c(C(=O)C(C)OC(=O)Cn2cnc3c2c(=O)n(C)c(=O)n3C)cc1C` (centres unmarked) to `CCOc1ccc(C(=O)C(C)OC(=O)CN2C(=O)NC(C)(C)C2=O)cc1` (centres unmarked), the “hERG current change (%, negative = inhibition) at 10uM” value rises from -17.6% to -7.23%.

Going from `CC(=O)c1cccc(NC(=O)CCN2C(=O)C3CC=CCC3C2=O)c1` (centres unmarked) to `O=C(CC1NC(=O)NC1=O)Nc1ccccc1` (centres unmarked), the “hERG current change (%, negative = inhibition) at 10uM” value falls from 5.49% to -0.537%.

Compared with `COCCN(CCOC)S(=O)(=O)c1ccc(OC)cc1`, `CCN(CC)S(=O)(=O)c1ccc(Oc2ccccc2OC)cc1` is lower in “hERG current change (%, negative = inhibition) at 10uM” value: 8.79% for the first, -65.3% for the second.

First: COc1ccc(C2Nc3ccccc3C(=O)N2NS(=O)(=O)c2ccc(C)cc2)c(OC)c1 (centres unmarked)
Second: COc1ccccc1Oc1ccc(S(=O)(=O)N2CCCC2)cc1
The “hERG current change (%, negative = inhibition) at 10uM” value of the first is higher: 3.22% for the first, -77.3% for the second.

First: CCOc1ccc(C(=O)C(C)OC(=O)Cn2c(C)csc2=O)cc1 (centres unmarked)
Second: CCOc1ccc(/C=N/NC(=O)c2[nH]c3ccc(C)cc3c2C)cc1
The “hERG current change (%, negative = inhibition) at 10uM” value of the first is lower: -60.1% for the first, 12.4% for the second.

Compared with `CCOc1cc2c(cc1OCC)-n1cccc1C(c1cccc(F)c1)NC2.Cl` (centres unmarked), `CCOc1cc2c(cc1OCC)-n1cccc1C(c1ccc(F)cc1)NC2.Cl` (centres unmarked) is higher in “hERG current change (%, negative = inhibition) at 10uM” value: -14.8% for the first, 0.0384% for the second.

First: CCOc1cc2c(cc1OCC)-n1cccc1C(c1cccc([N+](=O)[O-])c1)NC2.Cl (centres unmarked)
Second: CCOc1cc2c(cc1OCC)-n1cccc1C(c1ccc(OC)cc1)NC2.Cl (centres unmarked)
The “hERG current change (%, negative = inhibition) at 10uM” value of the first is lower: -59.9% for the first, -48.1% for the second.

Going from `CCOc1cc2c(cc1OCC)-n1cccc1C(c1ccc(OC)c(OC)c1)NC2.Cl` (centres unmarked) to `CCOc1cc2c(cc1OCC)-n1cccc1C(c1ccccc1OC)NC2.Cl` (centres unmarked), the “hERG current change (%, negative = inhibition) at 10uM” value rises from -30.2% to -7.52%.

First: CCOc1cc2c(cc1OCC)-n1cccc1C(c1cc(C)c(OC)cc1C)NC2.Cl (centres unmarked)
Second: CCOc1cc2c(cc1OCC)-n1cccc1C(c1ccc(OC(F)F)cc1)NC2.Cl (centres unmarked)
The “hERG current change (%, negative = inhibition) at 10uM” value of the first is higher: -62.1% for the first, -65.3% for the second.

Going from `O=S(=O)(NC1=NCCCCCC1)c1cccs1` to `Cc1cc(N2CCCCCC2)nc2ccccc12.O=C(O)C(=O)O`, the “hERG current change (%, negative = inhibition) at 10uM” value falls from 3.19% to -56.1%.

Going from `CCN1C(C(=O)c2ccccc2)=C(Nc2ccccc2C)c2ccccc2S1(=O)=O` to `CCN(CC)S(=O)(=O)c1ccc(Oc2ccccc2)cc1`, the “hERG current change (%, negative = inhibition) at 10uM” value falls from -4.84% to -20.7%.

First: Cl.Nn1cnnc1N/N=C/c1ccc(Cl)c([N+](=O)[O-])c1
Second: Cl.NCCCNc1ccc([N+](=O)[O-])cc1C(F)(F)F
The “hERG current change (%, negative = inhibition) at 10uM” value of the first is lower: -26.6% for the first, -15% for the second.

Compared with `O=c1[nH]c(/C=C\c2cccs2)nc(O)c1[N+](=O)[O-]`, `CCOc1cccc(/C=N/N2C(=O)CSC2=S)c1O` is higher in “hERG current change (%, negative = inhibition) at 10uM” value: -4.76% for the first, 24.2% for the second.

First: COc1cccc(Oc2ccc(S(=O)(=O)N3CCCC3)cc2[N+](=O)[O-])c1
Second: COc1cc(OC)cc(Oc2ccc(S(=O)(=O)N3CCCCC3)cc2[N+](=O)[O-])c1
The “hERG current change (%, negative = inhibition) at 10uM” value of the first is lower: -57.1% for the first, 1.5% for the second.

First: CCN1CCN(S(=O)(=O)c2ccc(Oc3ccccc3OC)cc2)CC1
Second: COc1ccccc1Oc1ccc(S(=O)(=O)N2CCN(C)CC2)cc1
The “hERG current change (%, negative = inhibition) at 10uM” value of the first is lower: -15% for the first, -1.98% for the second.

Going from `CCN(CC)S(=O)(=O)c1ccc(Oc2ccc(S(=O)(=O)N(CC)CC)cc2)cc1` to `CCOc1ccc(CN(C)CC(=O)Nc2cc(C)c(C)cc2[N+](=O)[O-])cc1.CN(C)C=O`, the “hERG current change (%, negative = inhibition) at 10uM” value rises from -22.7% to 9.36%.

Compared with `O=[N+]([O-])c1cc(S(=O)(=O)N2CCCC2)ccc1OCCOc1ccccc1`, `COc1ccc2c(C)cc(N3CCN(Cc4ccccc4)CC3)nc2c1` is higher in “hERG current change (%, negative = inhibition) at 10uM” value: -32.4% for the first, -29.6% for the second.

First: CN=C1S/C(=C\c2cn(CC(=O)OC)c3ccccc23)C(=O)N1C
Second: CN1OC(Cn2cc(C#N)c(=O)n(C)c2=O)CC1c1ccccc1 (centres unmarked)
The “hERG current change (%, negative = inhibition) at 10uM” value of the first is lower: 7.11% for the first, 12.5% for the second.

Compared with `COc1ccc2c(C)cc(N3CCN(c4ccc(F)cc4)CC3)nc2c1`, `COc1ccc(N2CCN(c3cc(C)c4ccc(O)cc4n3)CC2)cc1` is higher in “hERG current change (%, negative = inhibition) at 10uM” value: -25.7% for the first, -24.4% for the second.

Compared with `Cc1cc(N2CCCN(C)CC2)nc2cc(Cl)ccc12`, `Cc1cc(N2CCN(C)CC2)nc2ccccc12` is higher in “hERG current change (%, negative = inhibition) at 10uM” value: -61.7% for the first, -0.28% for the second.

Going from `COc1ccc2c(C)cc(N3CCCCCC3)nc2c1.O=C(O)C(=O)O` to `COc1ccc2c(C)cc(N3CCOCC3)nc2c1`, the “hERG current change (%, negative = inhibition) at 10uM” value rises from -82% to -7.7%.

First: O=C(NCCO)Nc1ccc(Cl)cc1
Second: O=C(CN(C(=O)c1csnn1)c1ccc(F)c(Cl)c1)NCc1ccc(F)cc1
The “hERG current change (%, negative = inhibition) at 10uM” value of the first is higher: 27.7% for the first, 7.3% for the second.

First: Oc1ccc(Nc2nc(-c3ccc(O)cc3)cs2)cc1
Second: Cc1cc(C)cc(NC(=O)c2ccc(CSc3nnnn3C)cc2)c1
The “hERG current change (%, negative = inhibition) at 10uM” value of the first is higher: 18.9% for the first, -24% for the second.

In the case of `CCn1cc(C(=O)O)c(=O)c2cc(F)c(N3CCN(C(=S)NC(=O)c4cccc(F)c4)CC3)cc21`, the “hERG current change (%, negative = inhibition) at 10uM” value was 5.44%.
